Results from PubChem BioAssay (Tox21).
Records with an inconclusive call do not appear. Active and inactive are the calls of the source. Unless noted, calls follow the shape of the dose curve; as a rule, active = well fitted curve in the direction sought with a large enough effect in the repeat runs; inconclusive = weak or mixed curves; inactive = no such curve, though single readings can be large; an effect the other way counts as inactive or inconclusive.

Legend:
[1] = molecular target: Peroxisome proliferator-activated receptor delta (Homo sapiens) (UniProt Q03181); assay: qHTS assay to identify small molecule agonists of the peroxisome proliferator-activated receptor delta (PPARd) signaling pathway (AID 743212; calls by dose curve)
Outline: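 HEK293H UAS-bla reporter cells, human PPARd system; compounds delivered in DMSO after 5 h plating, then at 37 C. Beta-lactamase FRET read, 2 h RT substrate step.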

[2] = qHTS assay to identify small molecule antagonists of the peroxisome proliferator-activated receptor delta (PPARd) signaling pathway - cell viability counter screen (AID 743213); also: nearly all actives have a fitted effect of over 50% in size
Outline: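 HEK293H PPARd UAS-bla cells, 5 h pre-incubation, compound + L165041 300 nM final, 17 h 37 C; B/G FRET substrate 2 h RT; then CellTiter-Glo 30 min RT, luminescence.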

[3] = molecular target: Peroxisome proliferator-activated receptor delta (Homo sapiens) (UniProt Q03181); assay: qHTS assay to identify small molecule antagonists of the peroxisome proliferator-activated receptor delta (PPARd) signaling pathway (AID 743215; active = well fitted inhibition curve with a large enough effect in the signal ratio in the repeat runs, not every such curve was filed as active; the % refers to the signal ratio;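 also: cells stimulated with agonist L165041 at 300 nM final during compound exposure; series mostly up to about 62 µM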)
Outline: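 With L165041 present at 300 nM final, compounds were incubated 17 h at 37 C on PPARd UAS-bla HEK293H cells. A FRET-based beta-lactamase substrate was then applied for 2 h at room temperature and fluorescence intensity recorded.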

[4] = qHTS assay to identify small molecule antagonists of the farnesoid-X-receptor (FXR) signaling pathway - cell viability counter screen (AID 743221; active = well fitted cell-killing curve with a large enough effect in the repeat runs, not every such curve was filed as active; also: nearly all actives have a fitted effect of over 50% in size)
Outline: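 Quantitative HTS of the Tox21 10K library run in parallel with the beta-lactamase reporter read. HEK 293T cells carrying a UAS-driven bla reporter got compound and 50 uM CDCA (final) for 16 h; ATP-based luminescence followed.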

[5] = molecular target: Vitamin D3 receptor (Homo sapiens) (UniProt P11473); assay: qHTS assay to identify small molecule agonists of the vitamin D receptor (VDR) signaling pathway (AID 743222; calls by dose curve)
Outline: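 VDR-bla cells were seeded, left 4 h, treated with compounds in DMSO for 16 h, incubated 2 h at RT with B/G FRET substrate, and read for fluorescence.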

[6] = molecular target: Vitamin D3 receptor (Homo sapiens) (UniProt P11473); assay: qHTS assay to identify small molecule antagonists of the vitamin D receptor (VDR) signaling pathway (AID 743223; active = well fitted inhibition curve with a large enough effect in the signal ratio in the repeat runs, not every such curve was filed as active; the % refers to the signal ratio)
Outline: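 Fluorescence from LiveBLAzer B/G FRET substrate, read after 2 h at room temperature, reflects beta-lactamase reporter activity in VDR-bla cells treated 16 h at 37C with compounds and agonist 1alpha,25-dihydroxyvitamin D3 (3 nM final).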

[7] = qHTS assay to identify small molecule agonists of the vitamin D receptor (VDR) signaling pathway - cell viability counter screen (AID 743224); also: series mostly up to about 63 µM; nearly all actives have a fitted effect of over 50% in size
Outline: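 Here cell health was gauged by luminescent ATP detection (CellTiter-Glo, 30 min RT) in VDR-bla cells that had been incubated with test compounds for 16 h at 37C and 5% CO2.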

[8] = molecular target: Bile acid receptor (Homo sapiens) (UniProt Q96RI1); assay: qHTS assay to identify small molecule antagonists of the farnesoid-X-receptor (FXR) signaling pathway (AID 743217; active = well fitted inhibition curve with a large enough effect in the signal ratio in the repeat runs, not every such curve was filed as active; the % refers to the signal ratio)
Outline: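 In this cell-based antagonist screen, inhibition of CDCA-driven (50 uM final) UAS-beta-lactamase expression in HEK 293T cells was measured by FRET fluorescence following 16 h compound exposure at 37 °C.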

[9] = molecular target: Bile acid receptor (Homo sapiens) (UniProt Q96RI1); assay: qHTS assay to identify small molecule agonists of the farnesoid-X-receptor (FXR) signaling pathway (AID 743220; active = well fitted activation curve with a large enough effect in the signal ratio in the repeat runs, not every such curve was filed as active; the % refers to the signal ratio)
Outline: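 Beta-lactamase reporter under UAS control in GeneBLAzer FXR HEK 293T cells (5000/well) measured with LiveBLAzer FRET substrate after 2 h at room temperature. Compound exposure lasted 16 h at 37C.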

[10] = qHTS assay to identify small molecule agonists of the farnesoid-X-receptor (FXR) signaling pathway - cell viability counter screen (AID 743218); also: nearly all actives have a fitted effect of over 45% in size
Outline: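 After 16 h at 37 C with test compounds, FXR-bla HEK 293T cells were given LiveBLAzer B/G substrate for 2 h at RT and then CellTiter-Glo; luminescence was taken after 30 min.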
% is scaled to controls: 0 for no effect and ±100 for the full control effect.

Chain of Peroxisome proliferator-activated receptor delta (Homo sapiens) (Q03181 whole entry, looked up): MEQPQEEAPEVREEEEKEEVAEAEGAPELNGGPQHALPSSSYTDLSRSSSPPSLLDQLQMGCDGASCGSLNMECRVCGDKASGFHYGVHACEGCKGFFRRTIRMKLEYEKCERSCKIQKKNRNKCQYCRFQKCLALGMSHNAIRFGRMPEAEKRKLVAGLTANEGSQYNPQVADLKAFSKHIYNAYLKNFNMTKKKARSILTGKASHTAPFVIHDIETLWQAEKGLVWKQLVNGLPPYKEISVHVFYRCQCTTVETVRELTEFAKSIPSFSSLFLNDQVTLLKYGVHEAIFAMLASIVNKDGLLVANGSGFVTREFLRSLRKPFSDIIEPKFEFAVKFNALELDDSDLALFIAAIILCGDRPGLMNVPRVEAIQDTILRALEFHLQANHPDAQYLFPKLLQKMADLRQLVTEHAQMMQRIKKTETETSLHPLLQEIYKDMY
Chain of Bile acid receptor (Homo sapiens) (Q96RI1 whole entry, looked up): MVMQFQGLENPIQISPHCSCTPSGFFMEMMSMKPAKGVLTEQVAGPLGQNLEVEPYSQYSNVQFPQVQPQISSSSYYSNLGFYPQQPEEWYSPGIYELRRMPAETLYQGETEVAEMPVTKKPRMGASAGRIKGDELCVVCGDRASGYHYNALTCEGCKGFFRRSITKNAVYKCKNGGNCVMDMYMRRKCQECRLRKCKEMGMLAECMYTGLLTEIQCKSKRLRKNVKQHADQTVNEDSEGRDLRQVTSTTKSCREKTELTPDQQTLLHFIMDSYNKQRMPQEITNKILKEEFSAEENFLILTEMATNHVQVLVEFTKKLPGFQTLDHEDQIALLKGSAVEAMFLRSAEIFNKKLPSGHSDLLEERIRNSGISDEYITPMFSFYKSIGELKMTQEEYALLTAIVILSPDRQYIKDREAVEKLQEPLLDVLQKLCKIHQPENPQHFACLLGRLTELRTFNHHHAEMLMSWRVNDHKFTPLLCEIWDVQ
Chain of Vitamin D3 receptor (Homo sapiens) (P11473 whole entry, looked up): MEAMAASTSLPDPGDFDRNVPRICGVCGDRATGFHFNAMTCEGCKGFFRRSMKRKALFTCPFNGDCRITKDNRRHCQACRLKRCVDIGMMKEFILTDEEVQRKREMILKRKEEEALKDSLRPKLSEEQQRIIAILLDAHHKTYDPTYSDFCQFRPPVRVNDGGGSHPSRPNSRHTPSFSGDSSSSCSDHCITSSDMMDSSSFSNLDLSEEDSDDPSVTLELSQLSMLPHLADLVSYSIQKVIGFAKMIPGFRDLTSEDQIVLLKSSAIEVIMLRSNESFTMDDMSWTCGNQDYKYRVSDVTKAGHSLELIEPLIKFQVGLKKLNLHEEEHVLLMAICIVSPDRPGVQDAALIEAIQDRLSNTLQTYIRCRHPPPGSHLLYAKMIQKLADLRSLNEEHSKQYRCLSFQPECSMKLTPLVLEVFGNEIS

COc1cc(S(N)(=O)=O)cc(C(=O)O)c1OC
inactive: outcome [1] | outcome [2] | outcome [3] | outcome [4] | outcome [5] | outcome [6] | outcome [7]

CCOC(=O)CC
inactive: outcome [1] | outcome [3] | outcome [8] | outcome [9] | outcome [4] | outcome [7]

CC(=O)OCC(=O)[C@@]1(O)CC[C@H]2[C@@H]3CCC4=CC(=O)C=C[C@]4(C)[C@H]3[C@@H](O)C[C@@]21C
inactive: outcome [1] | outcome [2] | outcome [10] | outcome [4] | outcome [5] | outcome [6] | outcome [7]

COc1cc(OC)cc(OC)c1
inactive: outcome [2] | outcome [3] | outcome [8] | outcome [10] | outcome [9] | outcome [4] | outcome [5] | outcome [6] | outcome [7]

CC12CCCC=C1C(=O)OC2=O (configuration not stated)
inactive: outcome [1] | outcome [3] | outcome [4] | outcome [5] | outcome [6] | outcome [7]

CCCCCCC(O)CO (configuration not stated)
inactive: outcome [2] | outcome [3] | outcome [8] | outcome [10] | outcome [9] | outcome [4] | outcome [7]

CCCCC(CC)CCC(CC(C)C)OS(=O)(=O)O (configuration not stated)
inactive: outcome [2] | outcome [8] | outcome [10] | outcome [9] | outcome [4] | outcome [5] | outcome [6] | outcome [7]

CC(C)(C)OC=O
inactive: outcome [2] | outcome [8] | outcome [10] | outcome [9] | outcome [4] | outcome [5] | outcome [6] | outcome [7]

C/C=C(\C)C(=O)OC/C=C(\C)CCC=C(C)C
inactive: outcome [1] | outcome [3] | outcome [10] | outcome [4] | outcome [5] | outcome [6] | outcome [7]

COCc1nnc(-c2ccc[n+]([O-])c2)n1-c1c(Cl)c(Cl)cc2[nH]c(=O)c(=O)[nH]c12
inactive: outcome [2] | outcome [8] | outcome [10] | outcome [9] | outcome [4] | outcome [5] | outcome [6] | outcome [7]

Cc1nnc(C(=O)NC(C)(C)c2nc(C(=O)NCc3ccc(F)cc3)c(O)c(=O)n2C)o1
inactive: outcome [1] | outcome [10] | outcome [4] | outcome [5] | outcome [6] | outcome [7]

CCCCC(CC)COC(=O)CC#N (configuration not stated)
inactive: outcome [2] | outcome [8] | outcome [10] | outcome [9] | outcome [4] | outcome [5] | outcome [6] | outcome [7]

Cc1ccc2cccnc2c1
inactive: outcome [2] | outcome [8] | outcome [10] | outcome [9] | outcome [4] | outcome [5] | outcome [7]

C[n+]1ccccc1/C=N/O
inactive: outcome [1] | outcome [3] | outcome [10] | outcome [4] | outcome [5] | outcome [6] | outcome [7]

O=C1CC2(CCCC2)CC(=O)N1CCNCC1COc2ccccc2O1 (configuration not stated)
inactive: outcome [2] | outcome [8] | outcome [10] | outcome [9] | outcome [4] | outcome [5] | outcome [6] | outcome [7]

O=C(O)COc1ccc2ccccc2c1
inactive: outcome [2] | outcome [8] | outcome [10] | outcome [9] | outcome [4] | outcome [5] | outcome [6] | outcome [7]

O=C1CCCc2c(O)cccc21
inactive: outcome [2] | outcome [8] | outcome [10] | outcome [9] | outcome [4] | outcome [5] | outcome [6] | outcome [7]

Cc1cc2c(cc1CC(=O)c1sccc1S(=O)(=O)Nc1onc(C)c1Cl)OCO2
inactive: outcome [1] | outcome [10] | outcome [4] | outcome [6] | outcome [7]

Cc1cccc(N)n1
inactive: outcome [1] | outcome [8] | outcome [10] | outcome [4] | outcome [5] | outcome [7]

CCN1CCN(C(=O)N[C@@H](C(=O)N[C@@H]2C(=O)N3C(C(=O)O)=C(CSc4nnnn4C)CS[C@H]23)c2ccc(O)cc2)C(=O)C1=O
inactive: outcome [1] | outcome [3] | outcome [10] | outcome [4]

CCOC(=O)COc1ccc2c(C)c(CCN(CC)CC)c(=O)oc2c1Cl
inactive: outcome [2] | outcome [8] | outcome [10] | outcome [9] | outcome [4] | outcome [5] | outcome [7]

CCC(C)(C)C
inactive: outcome [2] | outcome [8] | outcome [10] | outcome [9] | outcome [4] | outcome [5] | outcome [6] | outcome [7]

c1cc2ccc3ccc4ccc5cccc6c(c1)c2c3c4c56
inactive: viability change, negative = cytotoxic [2] -10.9% [at 2.83 µM] | ratio activity, negative = inhibition [3] 2.1% [at 2.83 µM] | activity change, negative = inhibition [8] 6.71% [at 2.69 µM] | viability change, negative = cytotoxic [10] 0.833% [at 2.7 µM] | activity change, negative = cytotoxicity [4] 2.77% [at 2.69 µM] | activity change, negative = inhibition [6] -9.77% [at 3.11 µM] | activity change, negative = cytotoxicity [7] 11.1% [at 2.7 µM]

CC(C)(C)C(=O)CC(=O)C(C)(C)C
inactive: outcome [2] | outcome [8] | outcome [10] | outcome [9] | outcome [4] | outcome [5] | outcome [6] | outcome [7]

C[C@@H]1CCC[C@H](C)N1CCCC(O)(c1ccccc1)c1ccccn1 (some centres not stated)
inactive: outcome [1] | outcome [10] | outcome [4] | outcome [7]

NCC1CCC(C(=O)Oc2ccc(CCC(=O)O)cc2)CC1 (configuration not stated)
inactive: outcome [2] | outcome [3] | outcome [8] | outcome [10] | outcome [9] | outcome [4] | outcome [5] | outcome [6] | outcome [7]

COc1ccccc1N1CCN(CC(O)COc2cc(OC)c(OC)c(OC)c2)CC1 (configuration not stated)
inactive: outcome [1] | outcome [3] | outcome [4] | outcome [7]

CCNC(=O)C(C)OC(=O)Nc1ccccc1 (configuration not stated)
inactive: outcome [2] | outcome [8] | outcome [10] | outcome [9] | outcome [4] | outcome [5] | outcome [6] | outcome [7]

Cc1ccc(NC(N)=O)cc1
inactive: outcome [1] | outcome [3] | outcome [10] | outcome [4] | outcome [5] | outcome [6] | outcome [7]
